# HT1080NT lethal = kills 2HG-producing HT-1080-NT fibrosarcoma cells | HT-1080-NT fibrosarcoma viability, CellTiter-Glo ATP luminescence, 48 h | Potency, µM (series often up to 46.1 µM), inactives show at the top dose activity, negative = less viability, hits mostly cytotoxic | 360,000 tested, 1.6% active | AID 686970;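 further: NT is the 2HG producing partner of a matched IDH1 knockdown line; potency means the concentration at half of the fitted maximal effect; 0% = DMSO-treated cells and -100% = media-only wells without cells; nearly all actives have a fitted effect of over 55% in size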
#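 Viability of the 2HG-overproducing fibrosarcoma line after 48 hours of compound exposure at 37 degrees C was determined by luminescence with CellTiter-Glo, and concentration-effect curves were then fitted and categorized.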
# HT1080 IDH1KD tx = toxicity to HT-1080 IDH1 knockdown cells (counter line); HT-1080 IDH1 knockdown viability, ATP luminescence, 48 h; Potency, µM (top dose mostly 46.1 µM), for inactives: top-dose activity, negative = toxicity, usual class: cytotoxic; 360,000 tested, 2% active; AID 686971;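 further: potency means the concentration at half of the fitted maximal effect; 0% = DMSO wells and -100% = cell-free medium wells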
#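 Knockdown cells (IDH1KD HT-1080) received compounds 2 h after plating at 750 cells/well and were kept 48 h at 37 °C in 5% FBS RPMI. A CellTiter-Glo luminescence read gave % activity for curve fitting.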
# IL-1B inflam inh = inhibitors of inflammasome signaling (IL-1 beta secretion); 360,000 tested, 4.7% active; THP-1 LPS/ATP IL-1B secretion, AlphaLISA, 16 h; stronger effect = lower value; activity change, % at 57.5 µM; in the data active means activity change below about -50%; inconclusive means mostly about -30% to -49%
#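 THP-1 cells pretreated 1 hr with compounds (up to 57.5 uM final), then stimulated with LPS (250 ng/mL final) plus ATP (1.25 mM final); secreted IL-1B measured by AlphaLISA after 16 hr, decreased signal indicating inhibition.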
# 12-LOX inh = blocks human arachidonate 12S-lipoxygenase; P18054; Potency, µM (doses to about 108 µM), for the others: top-dose activity change, negative = inhibition, most hits filed as inhibitors; 580,000 tested, 1.1% active; AID 1671190; purified 12hLO, xylenol orange hydroperoxide absorbance; further: potency means the concentration at half of the fitted maximal effect
# Target sequence (P18054 whole entry, looked up): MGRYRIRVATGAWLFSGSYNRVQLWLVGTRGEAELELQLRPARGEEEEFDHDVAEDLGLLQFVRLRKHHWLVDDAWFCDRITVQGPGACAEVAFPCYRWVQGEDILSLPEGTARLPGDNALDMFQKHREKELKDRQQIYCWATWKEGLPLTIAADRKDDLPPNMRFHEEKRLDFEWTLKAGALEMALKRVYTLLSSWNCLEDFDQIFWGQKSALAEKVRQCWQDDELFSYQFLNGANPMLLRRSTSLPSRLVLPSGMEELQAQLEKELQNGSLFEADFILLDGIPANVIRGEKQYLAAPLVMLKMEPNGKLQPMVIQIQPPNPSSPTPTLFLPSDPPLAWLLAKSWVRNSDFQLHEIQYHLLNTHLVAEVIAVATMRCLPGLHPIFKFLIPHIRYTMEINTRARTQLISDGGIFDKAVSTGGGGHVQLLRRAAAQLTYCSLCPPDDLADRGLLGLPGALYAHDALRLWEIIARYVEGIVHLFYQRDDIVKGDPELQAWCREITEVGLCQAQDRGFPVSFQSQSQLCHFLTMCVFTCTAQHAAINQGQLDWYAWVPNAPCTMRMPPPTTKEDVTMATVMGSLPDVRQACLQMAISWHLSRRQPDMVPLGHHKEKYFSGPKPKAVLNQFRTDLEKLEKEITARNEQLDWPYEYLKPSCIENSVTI
#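 Hydroperoxide product was detected by ferrous iron/xylenol orange as the 573 to 405 nm absorbance ratio. Arachidonic acid at 40 uM (final) was turned over for 30 min at room temperature by 150 nM human 12hLO, pH 7.0 Hepes buffer, after 15 min compound preincubation.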
# TDP1 cell CPT = growth inhibition of DT40 Tdp1-/-;hTDP1 cells with camptothecin (screen for TDP1 inhibitors). chicken DT40 Tdp1-/-;hTDP1 cells + 20 nM CPT, ATP luminescence, 48 h. Potency, µM (highest dose often 46.2 µM), for the others: at the highest dose activity change, negative = growth inhibition, hits mostly inhibitors. 420,000 tested, 12% active. AID 686979; further: potency means the concentration at half of the fitted maximal effect; nearly all actives have a fitted effect of over 55% in size
#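 Chicken DT40 Tdp1-/- cells stably complemented with human TDP1 were seeded at 400 cells/well in medium containing 20 nM camptothecin, exposed to pin-transferred compounds, and grown at 37 °C for at least 48 hr. Viability was read as ATP luminescence.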
# TDP1 cell noCPT = qHTS for Inhibitors of human tyrosyl-DNA phosphodiesterase 1 (TDP1): qHTS in cells in absence of CPT | Potency, µM (titrated, usually from 46.2 µM), for inactives: at the top dose activity change, negative = growth inhibition, actives largely listed as inhibitors | DT40 Tdp1-/- hTDP1 cells, no CPT, ATP luminescence, 48 h | AID 686978, 2013 | 420,000 tested, 15% active; further: potency means the concentration at half of the fitted maximal effect; nearly all actives have a fitted effect of over 55% in size
#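 Stably hTDP1-transfected Tdp1-null chicken DT40 cells were treated with library compounds minus camptothecin and grown for at least 48 hr at 37 °C, after which cellular ATP was quantified by luminescence.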
# An asterisk follows results filed as active; ? = inconclusive; · = no result shown. Shown is part of a subset that was picked to be rich in hits. Unless noted, the call rests on the fitted dose curve; in most records, active means well fitted curve in the direction sought with a large enough effect; inconclusive means small, poorly fitted or top-dose-only effect, or another doubt; inactive means no such curve, though single readings can be large; an effect the other way counts as inactive or inconclusive. Unless noted, on the % scale 0 is the no-effect control and ±100 the full control effect.
SMILES,HT1080NT lethal,HT1080 IDH1KD tx,IL-1B inflam inh,12-LOX inh,TDP1 cell CPT,TDP1 cell noCPT
NC1=NC(=O)S/C1=C\c1ccc(F)cc1,23µM*,?,-8,11%,-6%,-16%
CCC(C)n1c(SC(C)C#N)nc2ccccc2c1=O (stereo unspecified),1%,-11%,22,-3%,?,23µM*
Cc1ccc(C2=CC(c3ccc(Cl)cc3)n3nc(-c4ccc(C)cc4)nc3N2)cc1 (stereo unspecified),·,·,·,?,33µM*,?
CC(=O)OC1=CSc2cccc3cccc1c23,·,·,·,40µM*,·,·
CSc1ccc(C(=O)C2CCCN(S(=O)(=O)N(C)C)C2)cc1 (stereo unspecified),-6%,-7%,-6,5%,7%,?
O=C(c1ccc2c(c1)[nH]c(=S)n1c3ccccc3nc21)N1CCN(c2cccc(Cl)c2)CC1,0%,-15%,12,2%,18µM*,18µM*

# Screening data: PubChem BioAssay, National Center for Advancing Translational Sciences (NCATS)
